What all share (conditions): mRNA level, 48 h; actives raise or lower the signal
Read-out in experiment [1]: matrix metalloproteinase-10 (MMP10), MMP10 (gene 4319)
As to the kind of experiment: LTEA_HepaRG_MMP10: Life Technologies and Expression Analysis (LTEA) Assay for matrix metalloproteinase-10 (MMP10) using HepaRG (AID 2283517). In short, it runs like this: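 In differentiated HepaRG cultures kept in 0.5% DMSO, test chemicals act for 48 h over an eight-point range with a top dose of 100 uM. Expression is then quantified by TaqMan RT-PCR against ACTB, GAPDH and POLR2A.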

Read-out in experiment [2]: MYC, MYC (gene 4609)
As to the kind of experiment: LTEA_HepaRG_MYC: Life Technologies and Expression Analysis (LTEA) Assay for MYC using HepaRG (AID 2283518). The procedure, abridged: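 Expression changes were scored by TaqMan qRT-PCR with ACTB, GAPDH and POLR2A normalization. Cultures in serum-free induction medium received duplicate 8-point concentration series, highest 100 uM, for 48 h; DMSO (0.5%) served as baseline.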

Read-out in experiment [3]: matrix metalloproteinase-3 (MMP3), MMP3 (gene 4314)
As to the kind of experiment: LTEA_HepaRG_MMP3: Life Technologies and Expression Analysis (LTEA) Assay for matrix metalloproteinase-3 (MMP3) using HepaRG (AID 2283519). In short, it runs like this:
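Human liver HepaRG cultures received chemicals (top concentration 100 uM, 0.5% DMSO) for 48 h in duplicate. MMP3 mRNA induction or loss was then assessed via TaqMan qRT-PCR with housekeeping-gene normalisation.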

Read-out in experiment [4]: Paternally Expressed 10 (PEG10), PEG10 (gene 23089)
As to the kind of experiment: LTEA_HepaRG_PEG10: Life Technologies and Expression Analysis (LTEA) Assay for Paternally Expressed 10 (PEG10) using HepaRG (AID 2283520). In short, it runs like this:
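qRT-PCR read-out: PEG10 mRNA normalised to three housekeeping genes, fitted bidirectionally against 0.5% DMSO vehicle. HepaRG cells received test chemicals for 48 h in serum-free induction medium, 8 points, top 100 uM, half-log steps.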

Read-out in experiment [5]: Nuclear factor NF-kappa-B p105 subunit (Homo sapiens) (UniProt P19838)
Nature of the experiment: LTEA_HepaRG_NFKB1: Life Technologies and Expression Analysis (LTEA) Assay for Nuclear Factor Kappa B Subunit 1 (NFKB1) using HepaRG (AID 2283521).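 As to outcome: differentiated human HepaRG liver cells in serum-free induction medium; TaqMan qRT-PCR transcript normalised to ACTB GAPDH and POLR2A housekeeping genes.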 The procedure, abridged: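 HepaRG, 48 h exposure; 8-pt half-log series from 100 uM in 0.5% DMSO; duplicates. Readout: NFKB1 mRNA by qRT-PCR (Fluidigm arrays), housekeeping-normalized. Gain/loss fit vs DMSO baseline.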

Read-out in experiment [6]: Protein phosphatase 2A (PPP2R4), PTPA (gene 5524)
Nature of the experiment: LTEA_HepaRG_PPP2R4: Life Technologies and Expression Analysis (LTEA) Assay for Protein phosphatase 2A (PPP2R4) using HepaRG (AID 2283522). The procedure, abridged: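 HepaRG, 48 h exposure, 8-pt half-log series from 100 uM, 0.5% DMSO vehicle, duplicates. Readout: PPP2R4 mRNA, Fluidigm qRT-PCR, housekeeping-normalized. Bidirectional curve fit vs DMSO baseline.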

Read-out in experiment [7]: Phosphatase and tensin (PTEN), PTEN (gene 5728)
As to the kind of experiment: LTEA_HepaRG_PTEN: Life Technologies and Expression Analysis (LTEA) Assay for Phosphatase and tensin (PTEN) using HepaRG (AID 2283523). In short, it runs like this: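 Expression of PTEN is quantified in the human liver line HepaRG following two days of dosing (top concentration 100 uM, half-log dilutions, 0.5% DMSO). Values derive from bidirectional curve fitting relative to DMSO controls.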

Read-out in experiment [8]: solute carrier (SLC22A1), SLC22A1 (gene 6580)
As to the kind of experiment: LTEA_HepaRG_SLC22A1: Life Technologies and Expression Analysis (LTEA) Assay for solute carrier (SLC22A1) using HepaRG (AID 2283524). In short, it runs like this:
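Transcript induction or suppression of SLC22A1 in human HepaRG cultures is scored after 48 h chemical treatment, with DMSO (0.5%) as baseline for bidirectional fitting. Concentrations span eight half-log points topping at 100 uM.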

Read-out in experiment [9]: Pyruvate Dehydrogenase Kinase 4 (PDK4), PDK4 (gene 5166)
As to the kind of experiment: LTEA_HepaRG_PDK4: Life Technologies and Expression Analysis (LTEA) Assay for Pyruvate Dehydrogenase Kinase 4 (PDK4) using HepaRG (AID 2283525). In short, it runs like this: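 Eight-point, half-log concentration series (max 100 uM, 0.5% DMSO) applied to differentiated HepaRG cells for 48 h in duplicate. Endpoint: PDK4 mRNA induction or repression by qRT-PCR against DMSO baseline.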

Read-out in experiment [10]: NAD(P)H dehydrogenase [quinone] 1 (NQO1), NQO1 (gene 1728)
As to the kind of experiment: LTEA_HepaRG_NQO1: Life Technologies and Expression Analysis (LTEA) Assay for NAD(P)H dehydrogenase [quinone] 1 (NQO1) using HepaRG (AID 2283526). The procedure, abridged: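 qRT-PCR read-out (Fluidigm TaqMan), normalized to three housekeeping genes, after 48 h chemical exposure of HepaRG cells. Concentrations: eight points, top 100 uM, half-log steps, 0.5% DMSO vehicle. Gain or loss of signal fitted relative to DMSO.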

Read-out in experiment [11]: Nuclear factor erythroid 2-related factor 2 (Homo sapiens) (UniProt Q16236)
As to the kind of experiment: LTEA_HepaRG_NFE2L2: Life Technologies and Expression Analysis (LTEA) Assay for Nuclear factor erythroid 2-related factor 2 (NFE2L2) Transcription Factor using HepaRG (AID 2283527).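 Also: TaqMan qRT-PCR transcript level normalised to ACTB GAPDH and POLR2A housekeeping genes.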 In short, it runs like this:
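Human liver HepaRG line treated in duplicate for 48 h with an eight-point series topping at 100 uM. Gene expression of NFE2L2 by qRT-PCR, bidirectionally fitted against the vehicle control.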

Read-out in experiment [12]: succinate dehydrogenase complex iron sulfur subunit B (SDHB), SDHB (gene 6390)
Nature of the experiment: LTEA_HepaRG_SDHB: Life Technologies and Expression Analysis (LTEA) Assay for succinate dehydrogenase complex iron sulfur subunit B (SDHB) using HepaRG (AID 2283528). In short, it runs like this:
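Readout is SDHB transcript level by qRT-PCR, normalised to three housekeeping genes and fitted bidirectionally against 0.5% DMSO vehicle. Human HepaRG cells were treated for 48 h at up to 100 uM.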

Read-out in experiment [13]: Signal transducer and activator of transcription 3 (Homo sapiens) (UniProt P40763)
As to the kind of experiment: LTEA_HepaRG_STAT3: Life Technologies and Expression Analysis (LTEA) Assay for Signal transducer and activator of transcription (STAT3) using HepaRG (AID 2283529). In short, it runs like this: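 In this transcriptional endpoint, HepaRG cultures receive test chemicals at up to 100 uM for 48 h, tested in duplicate. STAT3 mRNA is normalized to ACTB, GAPDH and POLR2A.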

Read-out in experiment [14]: solute carrier (SLCO1B1), SLCO1B1 (gene 10599)
As to the kind of experiment: LTEA_HepaRG_SLCO1B1: Life Technologies and Expression Analysis (LTEA) Assay for solute carrier (SLCO1B1) using HepaRG (AID 2283530). The procedure, abridged:
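Human HepaRG cultures treated for 48 h with an eight-concentration half-log series topping at 100 uM; SLCO1B1 measured by qRT-PCR and fitted bidirectionally relative to DMSO.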

Read-out in experiment [15]: sulfotransferase 2A1 (SULT2A1), SULT2A1 (gene 6822)
Nature of the experiment: LTEA_HepaRG_SULT2A1: Life Technologies and Expression Analysis (LTEA) Assay for sulfotransferase 2A1 (SULT2A1) using HepaRG (AID 2283531). The procedure, abridged:
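Gene-expression endpoint in a human liver cell line: SULT2A1 mRNA change after 48 h chemical treatment, curves fitted in both directions relative to 0.5% DMSO vehicle. Concentrations spanned eight half-log steps from 100 uM.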

Read-out in experiment [16]: Transforming Growth Factor (TGFA), TGFA (gene 7039)
Nature of the experiment: LTEA_HepaRG_TGFA: Life Technologies and Expression Analysis (LTEA) Assay for Transforming Growth Factor (TGFA) using HepaRG (AID 2283532). In short, it runs like this: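 Gene expression of TGFA was quantified by qRT-PCR after human HepaRG cells were treated for 48 h with test chemicals (eight concentrations, highest 100 uM, 0.5% DMSO). Activity in either direction was fitted relative to DMSO.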

Read-out in experiment [17]: Transforming Growth Factor (TGFB1), TGFB1 (gene 7040)
As to the kind of experiment: LTEA_HepaRG_TGFB1: Life Technologies and Expression Analysis (LTEA) Assay for Transforming Growth Factor (TGFB1) Transporter using HepaRG (AID 2283533). The procedure, abridged: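 Eight-point concentration-response (max 100 uM, half-log) in HepaRG under serum-free induction conditions, 48 h. TGFB1 mRNA by qRT-PCR, housekeeping-normalized.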

Read-out in experiment [18]: TIMP1, TIMP1 (gene 7076)
As to the kind of experiment: LTEA_HepaRG_TIMP1: Life Technologies and Expression Analysis (LTEA) Assay for TIMP1 using HepaRG (AID 2283534).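 Also: TaqMan qRT-PCR signal normalized to ACTB GAPDH and POLR2A housekeeping genes.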 The procedure, abridged: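 TIMP1 induction or repression in HepaRG cells after 48 h chemical exposure (eight concentrations, highest 100 uM), assessed by normalized qRT-PCR with bidirectional fitting to DMSO controls.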

Read-out in experiment [19]: Tumor necrosis factor receptor 1 (TNFRSF1A), TNFRSF1A (gene 7132)
As to the kind of experiment: LTEA_HepaRG_TNFRSF1A: Life Technologies and Expression Analysis (LTEA) Assay for Tumor necrosis factor receptor 1 (TNFRSF1A) using HepaRG (AID 2283535). The procedure, abridged:
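Assay uses 48 h chemical treatment of differentiated HepaRG monolayers, tested in duplicate at eight concentrations from 100 uM downward in 0.5% DMSO. mRNA is normalized to ACTB, GAPDH and POLR2A, with induction or suppression fitted relative to vehicle.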

Read-out in experiment [20]: Thyroid Hormone Responsive (THRSP), THRSP (gene 7069)
Nature of the experiment: LTEA_HepaRG_THRSP: Life Technologies and Expression Analysis (LTEA) Assay for Thyroid Hormone Responsive (THRSP) using HepaRG (AID 2283536). The procedure, abridged: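 Cell model: human HepaRG, approx. 100,000 cells/well, 0.5% DMSO vehicle. Exposure lasts 48 h; phenobarbital 1 mM serves as induction positive control. Gene expression is measured by qRT-PCR against three endogenous control genes.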

Active and inactive are the calls of the source. The calls were made as follows: active = hit-call score of the fitted dose curve at least 0.9, where 1 is the maximum; inactive = score below 0.9.

Signal transducer and activator of transcription 3 (Homo sapiens), sequence (P40763 whole entry, looked up): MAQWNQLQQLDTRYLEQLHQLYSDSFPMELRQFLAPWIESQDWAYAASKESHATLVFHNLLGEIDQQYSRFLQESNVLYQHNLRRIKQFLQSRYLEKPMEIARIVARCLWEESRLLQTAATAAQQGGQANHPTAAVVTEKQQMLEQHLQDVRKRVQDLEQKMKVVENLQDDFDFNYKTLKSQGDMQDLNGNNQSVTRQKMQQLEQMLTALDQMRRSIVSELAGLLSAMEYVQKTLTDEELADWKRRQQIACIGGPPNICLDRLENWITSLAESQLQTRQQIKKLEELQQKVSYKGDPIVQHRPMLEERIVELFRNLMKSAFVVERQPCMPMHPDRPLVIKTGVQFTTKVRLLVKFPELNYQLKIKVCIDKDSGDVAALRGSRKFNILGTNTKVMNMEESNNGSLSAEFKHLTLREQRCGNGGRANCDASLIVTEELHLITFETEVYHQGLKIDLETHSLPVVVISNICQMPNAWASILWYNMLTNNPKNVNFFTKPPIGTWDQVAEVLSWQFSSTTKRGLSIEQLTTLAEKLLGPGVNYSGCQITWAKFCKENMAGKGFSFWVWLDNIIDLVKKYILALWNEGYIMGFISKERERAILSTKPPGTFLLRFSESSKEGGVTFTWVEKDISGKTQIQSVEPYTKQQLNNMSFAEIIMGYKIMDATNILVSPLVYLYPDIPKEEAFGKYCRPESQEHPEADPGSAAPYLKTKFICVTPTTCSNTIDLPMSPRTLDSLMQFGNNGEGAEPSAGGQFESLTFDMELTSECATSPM
Nuclear factor NF-kappa-B p105 subunit (Homo sapiens), sequence (P19838 whole entry, looked up): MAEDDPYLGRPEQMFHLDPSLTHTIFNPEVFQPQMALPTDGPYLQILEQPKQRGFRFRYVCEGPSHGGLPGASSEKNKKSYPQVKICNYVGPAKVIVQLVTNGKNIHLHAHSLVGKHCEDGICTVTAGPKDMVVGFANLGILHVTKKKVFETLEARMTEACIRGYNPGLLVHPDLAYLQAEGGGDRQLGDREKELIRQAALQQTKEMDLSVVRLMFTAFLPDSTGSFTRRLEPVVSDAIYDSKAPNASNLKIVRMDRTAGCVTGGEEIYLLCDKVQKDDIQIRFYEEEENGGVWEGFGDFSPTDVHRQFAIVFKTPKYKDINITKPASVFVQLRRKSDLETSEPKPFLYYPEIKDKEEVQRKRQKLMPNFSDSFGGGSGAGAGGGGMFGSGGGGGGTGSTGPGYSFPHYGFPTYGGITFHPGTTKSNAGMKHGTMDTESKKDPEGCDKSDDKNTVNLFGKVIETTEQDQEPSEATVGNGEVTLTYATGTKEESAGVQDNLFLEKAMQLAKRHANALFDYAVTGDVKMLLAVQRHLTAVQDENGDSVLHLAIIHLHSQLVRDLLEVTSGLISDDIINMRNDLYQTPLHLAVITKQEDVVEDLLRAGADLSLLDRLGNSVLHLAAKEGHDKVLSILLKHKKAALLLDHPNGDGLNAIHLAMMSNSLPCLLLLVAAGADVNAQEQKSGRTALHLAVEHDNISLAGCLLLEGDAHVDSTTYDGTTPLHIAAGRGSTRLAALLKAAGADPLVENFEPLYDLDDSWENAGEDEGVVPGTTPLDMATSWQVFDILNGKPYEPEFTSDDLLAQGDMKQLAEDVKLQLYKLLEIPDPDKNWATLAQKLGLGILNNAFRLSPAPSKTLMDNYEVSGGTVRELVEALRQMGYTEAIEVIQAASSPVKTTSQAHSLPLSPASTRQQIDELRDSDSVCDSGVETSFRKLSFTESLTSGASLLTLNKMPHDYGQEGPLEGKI
Nuclear factor erythroid 2-related factor 2 (Homo sapiens), sequence (Q16236 whole entry, looked up): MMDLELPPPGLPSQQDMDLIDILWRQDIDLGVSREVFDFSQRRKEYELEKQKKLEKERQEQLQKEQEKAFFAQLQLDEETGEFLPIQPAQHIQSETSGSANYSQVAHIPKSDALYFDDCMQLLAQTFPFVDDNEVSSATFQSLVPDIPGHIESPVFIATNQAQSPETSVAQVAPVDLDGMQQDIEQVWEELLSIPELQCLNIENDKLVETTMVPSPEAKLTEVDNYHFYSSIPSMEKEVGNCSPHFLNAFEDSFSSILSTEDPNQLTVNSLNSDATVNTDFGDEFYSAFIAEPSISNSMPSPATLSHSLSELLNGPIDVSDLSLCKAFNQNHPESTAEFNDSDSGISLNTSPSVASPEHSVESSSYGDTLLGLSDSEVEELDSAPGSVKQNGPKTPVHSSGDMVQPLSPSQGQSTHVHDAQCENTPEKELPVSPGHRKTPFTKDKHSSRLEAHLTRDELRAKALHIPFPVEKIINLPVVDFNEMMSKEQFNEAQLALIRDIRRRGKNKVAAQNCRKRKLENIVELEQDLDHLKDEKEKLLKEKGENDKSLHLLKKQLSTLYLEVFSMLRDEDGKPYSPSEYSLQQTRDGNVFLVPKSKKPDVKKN

For `OC[C@@H](O)[C@@H](O)[C@H](O)[C@H](O)CO`, the call in experiment [1], in experiment [2], in experiment [3], in [4], in experiment [5] and in [6] was inactive. The call in [7], in experiment [8], in [9], in experiment [10], in experiment [11] and in [12] was inactive. Further, the result in experiment [13], in [14], in experiment [15], in experiment [16], in experiment [17] and in experiment [18] was inactive. The result in [19] and in experiment [20] was inactive.
`Nc1ccc(S(=O)(=O)c2ccc(N)cc2)cc1`: the outcome in experiment [1], in [2], in [3], in [4], in [6] and in [7] was inactive. The call in experiment [8], in experiment [9], in [10], in experiment [11], in [12] and in experiment [14] was inactive. The result in experiment [15], in experiment [16], in experiment [17], in [18], in [19] and in [20] was inactive. For the same compound, the AC50 (usually the concentration giving half of the maximal activity seen) was 353 nM (active) in experiment [5] and 767 nM (active) in experiment [13].
Turning to `Cc1ccc(C)c(C)c1`, the compound was classed as inactive in experiment [1], in experiment [2], in [3], in experiment [4], in experiment [5] and in experiment [6]. In addition, the result in experiment [7], in experiment [8], in experiment [9], in experiment [10], in experiment [11] and in [12] was inactive. Moreover, the compound was classed as inactive in [13], in [14], in experiment [15], in experiment [16], in experiment [17] and in experiment [18]. Also, the call in [19] and in experiment [20] was inactive.
As to `CCCCN(CCCC)CCCC`, the compound was called inactive in experiment [1], in experiment [2], in experiment [3], in [4], in experiment [5] and in experiment [6]. In addition, the compound was classed as inactive in experiment [8], in [9], in experiment [10], in [11], in experiment [12] and in [13]. In addition, the result in experiment [14], in experiment [15], in experiment [16], in experiment [17], in experiment [18] and in [19] was inactive. The call in experiment [20] was inactive.
`Cc1ccc(C(C)C)c(O)c1`: the compound was classed as inactive in experiment [1], in experiment [2], in [3], in [4], in experiment [5] and in [6]. Further, the call in experiment [8], in experiment [9], in [10], in [11], in experiment [12] and in experiment [13] was inactive. In addition, the result in [14], in experiment [15], in [16], in experiment [17], in experiment [18] and in experiment [19] was inactive. The compound was classed as inactive in [20].
For `COc1ccc(C)cc1N`, the compound was called inactive in experiment [1], in [2], in [3], in experiment [4], in experiment [5] and in experiment [6]. Further, the call in [8], in [9], in experiment [10], in experiment [11], in experiment [12] and in experiment [13] was inactive. Further, the result in [14], in experiment [15], in experiment [16], in [17], in [18] and in [19] was inactive. For the same compound, the compound was classed as inactive in experiment [20].
On to `C[Si]1(C)O[Si](C)(C)O[Si](C)(C)O[Si](C)(C)O1`, for which the compound was classed as inactive in experiment [1], in [2], in [3], in [4], in experiment [5] and in experiment [6]. The call in experiment [8], in experiment [9], in [10], in experiment [11], in [12] and in [13] was inactive. The outcome in experiment [14], in experiment [15], in [16], in [17], in experiment [18] and in experiment [19] was inactive. In experiment [20], the result was inactive.

The values are drawn from PubChem BioAssay (EPA / NIEHS).
